The campaign covered roughly 53,000 compounds. About 900 (1.7%) showed an effect of 50% or more. What follows is part of a selection rich in strong results, with near analogues and random picks from the rest.
What follows are compounds tested on Mycobacterium tuberculosis (assay: Cornell - Phenotypic assay to identify agents that inhibit growth of Mycobacterium tuberculosis). Details: 10 mM as filed; unlikely as a test dose.
Format: functional
Set-up: scale not given: direction of the effect not stated beside the values
Cn1ccc(-c2cc(C(=O)N3CCC(O)CC3)c3ccccn23)n1 was tested, and the “Percent Effect” value was -33.58%. For Nc1ncc(-c2ccc(F)cc2)c(C2CCCNC2)n1 (stereo not given), the “Percent Effect” value was 2.627%. With COCC(C)N1CCN(CCc2ccc3c(c2)CCO3)CC1 (stereo not given) the “Percent Effect” value was -12.27%. In the case of CCNC(=O)[C@@H]1C[C@@H](NC(=O)Cc2ccncc2)CN1Cc1ccsc1, the “Percent Effect” value is reported as 31.97%. With CC(=O)c1cccc(NC(=O)Cn2cc(I)cn2)c1 the “Percent Effect” value was 18.59%. For CCOc1ncccc1CNC(=O)NCCNC(=O)c1ccco1, the “Percent Effect” value was 0.1336%. For COc1ccc(N2CCN(C(=O)C3CN(C)C(=O)N3)CC2(C)C)cc1 (stereo not given), the “Percent Effect” value was 2.102%. For CN1CCN(Cc2cccnc2)C(=O)C12CCN(Cc1ccco1)CC2.O=C(O)C(F)(F)F.O=C(O)C(F)(F)F.O=C(O)C(F)(F)F, the “Percent Effect” value was 15.2%. Cc1[nH]ncc1CCCNC(=O)Nc1ccccc1 was tested, and the “Percent Effect” value was -14.63%. In the case of O=C(CCc1ccsc1)Nc1cccnc1N1CCCC1, the “Percent Effect” value is reported as 8.029%. In the case of Cc1nn(CCNc2ncnc3c2NC(=O)CN3)c(C)c1Cl, the “Percent Effect” value is reported as 45.57%. In the case of O=c1c2ccccc2nc2n1CCN(Cc1cccs1)CC2, the “Percent Effect” value is reported as 20.89%. For Cc1nc(C)n(CC2CCCN(c3ncnc4ccccc34)C2)n1 (stereo not given), the “Percent Effect” value was -29.18%. In the case of Cc1cc2c(cc1Cl)C=CC1(CCN(CC(=O)N3CCOCC3)CC1)O2, the “Percent Effect” value is reported as -15.66%. For COC(=O)C1CCN(C(=O)c2nnc3ccc(Cl)cc3n2)CC1, the “Percent Effect” value was 106.2%. In the case of Cc1cccc2c1cnn2CCC(=O)NCc1csc(C2CC2)n1, the “Percent Effect” value is reported as 28.59%. In the case of O=C(c1cc(-c2cccs2)on1)N1CCCCC1Cn1cccn1 (stereo not given), the “Percent Effect” value is reported as 6.3%. For Cl.O=C(CN1CCCC1)Nc1c2c(cc3c1CCC3)CCC2, the “Percent Effect” value was 40.53%. COc1cccc(N2CCC(CNCc3cccc(C#N)c3)C2)c1 (stereo not given) was tested, and the “Percent Effect” value was 63.04%. For CCS(=O)(=O)NCC(=O)NC(c1cc(C)sc1C)C(C)C (stereo not given), the “Percent Effect” value was 24.3%. With COc1ccccc1N1CCC(CNCc2cccc(C#N)c2)C1 (stereo not given) the “Percent Effect” value was 33.02%. For Cc1nnc(C2Cc3ccccc3CN2Cc2ncc(Cl)n2C)o1 (stereo not given), the “Percent Effect” value was -18.28%. With CN1CCCC(c2cccc(CCC(N)=O)n2)C1 (stereo not given) the “Percent Effect” value was -6.826%. In the case of Cc1cc(C)n(C2CCN(S(=O)(=O)N3CCOCC3)CC2)n1, the “Percent Effect” value is reported as -10.91%. With COc1cc(CNCc2c(C)nn(CC(C)C)c2N(C)C)ccn1 the “Percent Effect” value was -17.24%. For CC(Cn1cccn1)NCc1csc(-c2ccccc2)n1 (stereo not given), the “Percent Effect” value was 63.3%. In the case of CC(C)CCC(=O)N(C)CC(=O)Nc1ccc(Br)cn1, the “Percent Effect” value is reported as -12.94%. With Cc1nn(C)cc1NC(=O)CC1CCN(C(=O)Cc2ccccc2)CC1 the “Percent Effect” value was -9.652%. With O=S(=O)(c1ccc(F)c(F)c1)n1cc(Cl)cn1 the “Percent Effect” value was -7.033%. For CN(C)CCn1c2c(ccc1=O)CC(NC(=O)c1ccsc1)CC2.O=C(O)C(F)(F)F (stereo not given), the “Percent Effect” value was -27.73%. With CS(=O)(=O)N1CCC2(CC1)CN(CC1CCOC1)c1ccccc12.O=C(O)C(F)(F)F (stereo not given) the “Percent Effect” value was 24.53%. For Cc1c(C(=O)N2CCN(c3ncccn3)CC2)n(C)c2ccc(Cl)cc12, the “Percent Effect” value was 45.95%. With Cc1cc(C)c(C(=O)N(C)CCN(C)C(=O)OC(C)(C)C)[nH]1 the “Percent Effect” value was 68.36%. With CCc1ccc(CN2CCN(c3ncc(Cl)cn3)CC2)nc1 the “Percent Effect” value was 55.1%. For FC1(F)CCN(Cc2cccnc2)CC12CCN(c1ccccc1)C2.O=C(O)C(F)(F)F.O=C(O)C(F)(F)F.O=C(O)C(F)(F)F (stereo not given), the “Percent Effect” value was 59.15%. COc1cccc(OC2CN(C(=O)c3ccoc3C)C2)c1 was tested, and the “Percent Effect” value was -6.916%. CC(CNC(=O)c1ccc(C#N)cc1)N1CCc2ccccc21 (stereo not given) was tested, and the “Percent Effect” value was 20.43%. For Cc1cc(-c2cnc(N3CCCCCC3)nc2-c2cccnc2C)on1, the “Percent Effect” value was 62.64%. For Cc1nn2c(=O)/c(=C\c3cccs3)sc2nc1=O, the “Percent Effect” value was 10.56%. CC(C)c1nc(N2CCC(N3CCCC(O)C3)CC2)c2cnn(C)c2n1 (stereo not given) was tested, and the “Percent Effect” value was 28.63%. COC(=O)C1=NN2C(=NS(=O)(=O)c3ccccc32)N1 was tested, and the “Percent Effect” value was 46.07%. With O=C(O)c1sccc1Oc1ccc(NC(=O)C2CC2)cc1 the “Percent Effect” value was 55.89%. In the case of CCC1CCCCN1Cc1ncc(C(C)(C)C)o1 (stereo not given), the “Percent Effect” value is reported as -71.87%. In the case of CC1(CNC(=O)NCc2ccsc2)CCCS1 (stereo not given), the “Percent Effect” value is reported as 1.003%. For Cc1nccc(C2CN(Cc3ccc(-c4ccccc4C(=O)O)o3)C2)n1, the “Percent Effect” value was 19.38%. With COc1ccc(CNCCn2c(C)nc3ccccc32)cc1O the “Percent Effect” value was -17.9%. N#Cc1c(Cl)nsc1NCc1ccc(N2CCC(CO)CC2)cc1 was tested, and the “Percent Effect” value was 51.2%. Cc1cc(NC(=O)N2CCN(c3cccs3)CC2)ccc1C(N)=O was tested, and the “Percent Effect” value was 3.823%. For O=C(NCc1cccnc1)[C@H]1C[C@@H]2CCN(c3ccncn3)C[C@H]2O1.O=C(O)C(F)(F)F.O=C(O)C(F)(F)F, the “Percent Effect” value was 15.26%. For O=C(CNC1(c2ccc(Cl)cc2)CCOCC1)NC1CCCC1, the “Percent Effect” value was 28.07%. O=S1(=O)C[C@@H]2[C@H](C1)N(Cc1cc(Cl)cc(Cl)c1)CCN2CCO was tested, and the “Percent Effect” value was -11.47%. In the case of O=C(NCCS(=O)(=O)N1CCN(c2ncccn2)CC1)C1CC1, the “Percent Effect” value is reported as -28.73%. In the case of CCc1ccc(S(=O)(=O)Nc2cc(C(=O)O)c(F)cc2F)s1, the “Percent Effect” value is reported as 1.964%. COC(=O)C(c1cc(F)ccc1F)N(C)C(=O)c1ccccn1 (stereo not given) was tested, and the “Percent Effect” value was 0.1474%. In the case of O=C(c1ccc(S(=O)(=O)N2CCSCC2)cc1)N1CCC(O)C1 (stereo not given), the “Percent Effect” value is reported as 10.6%. CCc1nnc(CN(C)c2nccc(CCC(F)(F)F)n2)o1 was tested, and the “Percent Effect” value was 6.8%. Cc1c(C(=O)N2CCC(C(=O)c3nc4ccccc4s3)CC2)cnn1C was tested, and the “Percent Effect” value was 60.09%. CC(=O)Nc1ccc(F)c(S(=O)(=O)NC(C)(C)C)c1 was tested, and the “Percent Effect” value was 40.62%. O=C1CCNc2cc3c(cc2CN1CC1CC1)OCO3 was tested, and the “Percent Effect” value was -9.17%. With COCCN1CC2(CCN(C(=O)c3ccno3)CC2)c2ccccc21.O=C(O)C(F)(F)F the “Percent Effect” value was -25.4%. For NC1(CN2CCCCC2)CCCCC1, the “Percent Effect” value was -23.07%. With CCCN1CCC(c2cc(CCOc3ccc(C(F)(F)F)cc3)[nH]n2)C1 (stereo not given) the “Percent Effect” value was 74.52%. With Cc1nc(NCC2CC2)nc2c1COCC21CCN(CC(=O)N(C)C)C1 (stereo not given) the “Percent Effect” value was -16.56%. In the case of COC(=O)COn1c(SCC(=O)OC)nc2ccccc2c1=O, the “Percent Effect” value is reported as 102.5%. CC(=O)c1ccc(N2CCN(C(=O)c3cc(C(C)C)nn3C)CC2)cc1 was tested, and the “Percent Effect” value was 16.14%. O=C(NCc1ccccc1CN1CCOCC1)c1ccc(Br)cc1F was tested, and the “Percent Effect” value was 8.243%. With O=C(Cc1c[nH]c2ccccc12)N1CCN(C(=O)c2ccoc2)CC1 the “Percent Effect” value was -1.862%. Cc1nc(CNC(=O)c2cc(Cn3ccnc3C(C)C)[nH]n2)sc1C was tested, and the “Percent Effect” value was -7.755%. For Fc1cccc(N2CCCC3(CN(Cc4ccco4)CCO3)C2)c1.O=C(O)C(F)(F)F.O=C(O)C(F)(F)F (stereo not given), the “Percent Effect” value was 14.41%. For Cc1ccnc(C2CCN(C(=O)c3cnn(C)c3)CC2)n1, the “Percent Effect” value was 19.18%. In the case of Cc1cc(C[C@@H]2CCC[C@H]2NCc2ccccc2C(F)(F)F)on1.O=C(O)CC(O)(CC(=O)O)C(=O)O, the “Percent Effect” value is reported as 12.28%. With NC(=O)N1CCc2ncc(CNC(=O)CC3CC3)n2CC1 the “Percent Effect” value was -19.97%. For CN(C)c1nccnc1C1CCN(c2cnccn2)CC1, the “Percent Effect” value was 17.38%. With O=C(O)c1ccccc1-c1ccc(CN2CC(c3ccncn3)C2)o1 the “Percent Effect” value was 60.18%. In the case of Cc1nc(CCNC(=O)NC(C)c2ccc3c(c2)OCCO3)cs1 (stereo not given), the “Percent Effect” value is reported as -7.5%. CC(NC(=O)NCCCn1cccn1)c1ccccn1 (stereo not given) was tested, and the “Percent Effect” value was -6.373%. With CCn1ccc(NS(=O)(=O)c2cccc(COC)c2)n1 the “Percent Effect” value was -1.872%. For CC1CCN(c2ccnc3ccc(Br)cc23)CC1, the “Percent Effect” value was 84.63%. For COc1ccc(CNC(=O)c2ccc(Br)cn2)cc1, the “Percent Effect” value was 8.291%. In the case of Cc1ccc(NC2CCN(C(=O)CCc3ccco3)CC2)nn1, the “Percent Effect” value is reported as 9.645%. Cn1ncc2c1CCCN(C(=O)C1CCCC1)C2 was tested, and the “Percent Effect” value was 10.97%. In the case of COC(=O)c1ccccc1S(=O)(=O)NC(=O)c1cccc2c1OCCO2, the “Percent Effect” value is reported as -3.436%. With CCCNC(=O)Cn1c(-n2nc(C)cc2C)nc(CCC)cc1=O the “Percent Effect” value was 16.57%. For O=C(NCCCN1CCCCC1)c1ccc(-n2ccc3ccccc32)s1, the “Percent Effect” value was 59.15%. With Cc1ccccc1CN1CCCN(C(=O)c2ccn(C)c(=O)c2)CC1 the “Percent Effect” value was -39.51%. CN(C)[C@@H]1CN(Cc2ccccc2O)C[C@H]1c1cn(C)c2ccccc12.Cl was tested, and the “Percent Effect” value was 107.3%. Cc1nc(CNc2nc3c(s2)c(C)nn3C)cs1 was tested, and the “Percent Effect” value was 88.41%. In the case of Nc1nc2c(s1)C(c1c(F)cccc1Cl)CC(=O)N2 (stereo not given), the “Percent Effect” value is reported as 103.5%. In the case of Cc1cc(C)n(C2CN(Cc3nc4cc(Cl)ccc4n3C)C2)n1, the “Percent Effect” value is reported as -28.71%. With CN(Cc1ccsc1)C(=O)Cn1c(CS(C)(=O)=O)nc2ccccc21 the “Percent Effect” value was 17.82%. Cc1noc(Cl)c1CC(=O)N1CCCC1Cn1cccn1 (stereo not given) was tested, and the “Percent Effect” value was 17.08%. For CCn1cc2c(n1)CN(Cc1sccc1C)CC2COCC1CC1.O=C(O)C(F)(F)F (stereo not given), the “Percent Effect” value was 57.43%. CC(C)c1nc(O)c2nnn(C[C@@H]3CCCN(Cc4ccsc4)C3)c2n1 was tested, and the “Percent Effect” value was 7.526%. In the case of Cc1oc(C)c(C(=O)NS(=O)(=O)c2ccc3c(c2)OCCCO3)c1C, the “Percent Effect” value is reported as 58.42%. CCc1nnc2n1CCN(Cc1nnc(-c3occc3C)o1)C2 was tested, and the “Percent Effect” value was -3.481%. For O=C(Nc1c(F)cccc1F)N1CC(c2nc(C3CC3)no2)C1, the “Percent Effect” value was 10.47%. With Cc1noc(C(C)NC(=O)[C@@H](C)NC(=O)OC(C)(C)C)n1 (stereo not given in full) the “Percent Effect” value was 27%. In the case of COc1ccccc1OCCN(C)c1cc(C)nc(N)n1, the “Percent Effect” value is reported as -1.717%. With CN1C[C@@H](C(=O)NC(C)(C)C)[C@@]2(COc3ccc(F)cc3C2=O)C1 the “Percent Effect” value was 28.72%. N#CCCn1nc(C(F)(F)F)c2c1CCCC2 was tested, and the “Percent Effect” value was -22.61%.

From ChEMBL document CHEMBL3988442, “University of Dundee, Small-Polar-MMV Screening Library” (2021)
